Experimental data: PubChem BioAssay AID624489 (Broad Institute, 2012)
Results with a measured potency or affinity are listed apart. Active and inactive are the calls of the source.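 Rule for the calls: active = compounds with a falling luminescence curve whose half-maximal concentration is at most twice the top valid dose; inconclusive = flat fit between -70 and -30 percent, or poor fit; inactive = the rest.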

Experiment: A375 melanoma cell cytotoxicity, dose response, counter-screen for MITF inhibitor project, CellTiter-Glo luminescence, dry powder, set 2 (AID 624489)
Conditions: A375 melanoma viability, CellTiter-Glo ATP luminescence, 24 h; series mostly up to 35 µM; activity change, negative = cytotoxicity: at the top concentration

Row | Structure (SMILES) | activity change, negative = cytotoxicity
1 | C=CCNC1=C(NS(=O)(=O)c2cccs2)C(=O)c2ccccc2C1=O | -7.19% (inactive)
2 | COc1ccc(C2=C(NC(=O)c3ccc(OC)cc3-c3cccc(OC)c3)C(=O)c3ccccc3C2=O)cc1 | -0.405% (inactive)
3 | O=C1C(NS(=O)(=O)c2ccc(Br)cc2)=C(N2CCN(c3ccccc3)CC2)C(=O)c2ccccc21 | -6.92% (inactive)
4 | C=CCNC1=C(NCC=C)C(=O)c2ccccc2C1=O | -5.66% (inactive)
5 | C=CCNC1=C(NC(=O)c2ccccc2)C(=O)c2ccccc2C1=O | -9.93% (inactive)
